From PubChem BioAssay AID624483 (NMMLSC, 2012)
In all, about 360,000 compounds went through this assay and about 11,000 (3.1%) were called active. Roughly 2% stayed inconclusive and do not appear here. No stated cut-off is given here; in the data, active means fluorescence intensity above about 16000; inconclusive means no clear call, values can overlap the other calls; inactive means below that. The full list was thinned out, with actives kept by preference.

Test: compound fluorescence in toxin protease inhibitor counterscreen, primary screen, artefact control for toxin protease inhibitor project, biochemical, multiplex microsphere, HTS (AID 624483)
Settings: compound autofluorescence counterscreen, microsphere flow cytometry; active compounds read high
With `Cc1onc(-c2c(F)cccc2Cl)c1C(=O)OCC(=O)N1C(C)CCCC1C` (configuration not stated) the fluorescence intensity was 3180 (inactive).
In the case of `CC(C)NC(=O)CSc1nnc(COc2ccccc2Cl)o1`, the fluorescence intensity is reported as 4480 (inactive).
With `COc1cccc(NC(=O)C2(C)CCN2C(=O)CCC2CCCC2)c1` (configuration not stated) the fluorescence intensity was 2920 (inactive).
With `Cc1sc2nc(CC(N)=O)[nH]c(=O)c2c1-c1ccccc1` the fluorescence intensity was 2450 (inactive).
For `CCOc1nnc(C)c2c(C)n(-c3cccc(Cl)c3)nc12`, the fluorescence intensity was 23500 (active).
For `COC(=O)[C@]12CCCCC=C1N(CCC1=CCCCC1)C(=O)[C@H](CC(=O)N1CCSCC1)C2`, the fluorescence intensity was 5780 (inactive).
For `CCOC(=O)C1=C(CN2CCCCCC2)NC(=O)NC1c1cccc([N+](=O)[O-])c1` (configuration not stated), the fluorescence intensity was 4620 (inactive).
With `OC[C@@H]1CN(C2CCCC2)C[C@H](n2cnc3c(NC4CCC4)ncnc32)O1` the fluorescence intensity was 2860 (inactive).
In the case of `Cc1scc(C(=O)NNC(=S)NCC(C)C)c1C`, the fluorescence intensity is reported as 2420 (inactive).
For `O=C(Nc1ccc(Cl)cn1)c1ccccc1-c1ccccc1`, the fluorescence intensity was 3610 (inactive).
With `COc1ccc(CCNC(=O)c2cc3sccc3n2C)cc1OC` the fluorescence intensity was 21800 (active).
With `CC(O)(c1cccc(F)c1)c1nc(-c2ccc3c(c2)OCO3)cs1` (configuration not stated) the fluorescence intensity was 3850 (inactive).
In the case of `COc1ccccc1Cc1c(-c2ccc(Cl)cc2)nc2ccc(Cl)cn12`, the fluorescence intensity is reported as 8280 (inactive).
For `CC(C)CCN1NC2(CCC(C)CC2)NC1=S` (configuration not stated), the fluorescence intensity was 3830 (inactive).
For `O=C(Nc1sc2c(c1-c1nc3ccccc3[nH]1)CCCC2)C1CC1`, the fluorescence intensity was 3170 (inactive).
With `FC(F)(F)c1ccccc1Cc1c(-c2ccccc2)nc2c3ccccc3ccn12` the fluorescence intensity was 6460 (inactive).
For `CC(=O)Nc1c2c(nn1-c1cccc(C)c1)CSC2`, the fluorescence intensity was 5830 (inactive).
For `CC(=O)N1CCN(c2cccc(C)c2C)CC1`, the fluorescence intensity was 20800 (active).
For `c1ccc2[nH]c(-c3nc4ccccc4[nH]3)nc2c1`, the fluorescence intensity was 16500 (active).
For `CCOC(=O)C1=C(c2ccccc2)NC(=O)NC1c1cc(OC)c(OC)cc1OC` (configuration not stated), the fluorescence intensity was 2970 (inactive).
With `CC1(C(=O)NS(=O)(=O)c2ccc(C#N)cc2)CCN1C(=O)CC1CCCC1` (configuration not stated) the fluorescence intensity was 3000 (inactive).
With `CCC(=O)N1Cc2cc(C(=O)NCc3cccc(F)c3)nc(-c3cccc(C4=CCCC4)c3)c2[C@H]1CCO` the fluorescence intensity was 5960 (inactive).
With `Cc1ccccc1CN1C(=O)c2ccccc2Sc2ccc(C(=O)NCCCN3CCOCC3)cc21` the fluorescence intensity was 4180 (inactive).
For `CCN(C(=O)CN1CCN(Cc2ccccc2)CC1)c1c(N)n(Cc2ccccc2)c(=O)[nH]c1=O`, the fluorescence intensity was 3390 (inactive).
For `c1nnc2c3c4c(sc3ncn12)CCC4`, the fluorescence intensity was 23300 (active).
In the case of `CSc1ccccc1C(=O)Nc1cccc(C(C)=O)c1`, the fluorescence intensity is reported as 26700 (active).
With `COc1cc(C2C(C#N)=C(N)Oc3n[nH]c(-c4ccccn4)c32)cc(OC)c1OC` (configuration not stated) the fluorescence intensity was 22700 (active).
In the case of `CCn1nc(C)c(NC(=O)/C=C/c2ccc(OC)c(COc3ccc(Br)cc3)c2)c1C`, the fluorescence intensity is reported as 24100 (active).
In the case of `COc1ccc(C2OCC3(CO2)SC(=O)NC3=O)cc1OC` (configuration not stated), the fluorescence intensity is reported as 2510 (inactive).
For `N#Cc1ccccc1S(=O)(=O)N1CCN(Cc2c(O)ccc3ccccc23)CC1`, the fluorescence intensity was 2850 (inactive).
For `Cc1ccc(S(=O)(=O)NCC(C)NS(C)(=O)=O)cc1` (configuration not stated), the fluorescence intensity was 17300 (active).
For `COCCNC(=O)C1(C)CCCN(Cc2cccc(F)c2)C1` (configuration not stated), the fluorescence intensity was 2750 (inactive).
For `COC(=O)c1ccc(S(=O)(=O)N2CCc3ccccc3C2)cc1`, the fluorescence intensity was 3480 (inactive).
In the case of `Cc1ccc(S(=O)(=O)NCC(=O)N2CCOCCOCCOCCOCC2)cc1`, the fluorescence intensity is reported as 3170 (inactive).
For `O=C(CC(NCCN1CCOCC1)C(=O)O)Nc1cccc(Cl)c1` (configuration not stated), the fluorescence intensity was 3410 (inactive).
In the case of `CCc1nc2ccc(C(=O)NCCNC(C)=O)cn2c1N(CC)Cc1cccc(Br)c1`, the fluorescence intensity is reported as 3860 (inactive).
For `O=c1oc2ccccc2c(=O)c2ccccc12`, the fluorescence intensity was 3730 (inactive).
With `OCCN1CCN(c2ncnc3c2ncn3[C@H]2CN(Cc3ccco3)C[C@@H](CO)O2)CC1` the fluorescence intensity was 2940 (inactive).
In the case of `COc1cccc(NC(=O)N2CCCC2C(=O)NC2CCCCC2)c1` (configuration not stated), the fluorescence intensity is reported as 6160 (inactive).
With `COc1ccc(C)c(Cn2c(-c3nonc3N)nc3ccccc32)c1` the fluorescence intensity was 8560 (inactive).
For `Cc1ccc(S(=O)(=O)N2CCC(=O)N([C@H](COCc3ccccc3)Cc3ccccc3)CC2)cc1`, the fluorescence intensity was 4440 (inactive).
For `COc1ccc(C2OC(CCc3ccccc3)Cc3[nH]c(=S)[nH]c(=O)c32)cc1` (configuration not stated), the fluorescence intensity was 5590 (inactive).
In the case of `COc1ccc(N2CCN(C(c3cc4ccc(C)cc4[nH]c3=O)c3nnnn3C3CCCC3)CC2)cc1` (configuration not stated), the fluorescence intensity is reported as 24400 (active).
In the case of `CCN(CC)c1ccc(NC(=O)CN2C(=O)NC3(CCc4ccccc43)C2=O)cc1` (configuration not stated), the fluorescence intensity is reported as 8580 (inactive).
For `CCOc1ccc(NC(=O)c2ccccc2NS(C)(=O)=O)cc1`, the fluorescence intensity was 9540 (inactive).
In the case of `Cc1nccn1-c1ccc(NC(=O)[C@H]2O[C@@H](n3cnc4c(N)ncnc43)[C@H](O)[C@@H]2O)cc1`, the fluorescence intensity is reported as 5940 (inactive).
In the case of `FC(F)(F)c1nnc2sc(-c3ccco3)nn12`, the fluorescence intensity is reported as 22400 (active).
With `COc1ccc(CCN2C(=O)c3[nH]nc(-c4ccccc4O)c3C2c2ccc(C)cc2)cc1OC` (configuration not stated) the fluorescence intensity was 17800 (active).
In the case of `Cn1c(=O)cc(OCCCC(=O)N2CCN(Cc3ccc4c(c3)OCO4)CC2)c2ccccc21`, the fluorescence intensity is reported as 9010 (inactive).
In the case of `COCCNc1ncnc2c1ncn2[C@H]1CN(Cc2ccc(OC)cc2)C[C@@H](CO)O1`, the fluorescence intensity is reported as 2990 (inactive).
In the case of `Cc1cccc(C)c1NC(=O)CN1C(=O)C(C)Oc2ccccc21` (configuration not stated), the fluorescence intensity is reported as 4620 (inactive).
With `CCCNC(=O)CSc1nc(Cc2ccccc2)nc2ccccc12` the fluorescence intensity was 2990 (inactive).
For `Cc1cccc(Nc2ccccc2C(=O)NCc2ccco2)c1C`, the fluorescence intensity was 3190 (inactive).
For `Cc1ccc(N2CCN(/N=C/c3cccs3)CC2)cc1`, the fluorescence intensity was 15100 (inactive).
For `CCOC(=O)Cc1ncccc1C(=O)Nc1ccc(OC)cc1`, the fluorescence intensity was 3720 (inactive).
In the case of `COc1ccc(OC)c(NC(=S)N2CCc3ccccc3C2)c1`, the fluorescence intensity is reported as 2080 (inactive).
In the case of `Cc1cc(C)n2nc(C(=O)N3CCN(Cc4ccc5c(c4)OCO5)CC3)nc2n1`, the fluorescence intensity is reported as 4210 (inactive).
In the case of `CCN(Cc1cc2cc(C)ccc2[nH]c1=O)S(=O)(=O)c1ccccc1`, the fluorescence intensity is reported as 16600 (active).
For `CCC/C(O)=C1\C(=O)CC(C)(C)CC1=Nc1ccccc1OC`, the fluorescence intensity was 2780 (inactive).
For `CC(=O)c1nn(-c2ccccc2)c(=Nc2ccccc2)cc1C`, the fluorescence intensity was 4100 (inactive).
With `CCOc1ccc(C(C)=O)cc1COC(=O)CNC(=O)c1cccs1` the fluorescence intensity was 6570 (inactive).
For `CCOc1ccc(NC(=O)CSc2nncn2C)cc1`, the fluorescence intensity was 3760 (inactive).
In the case of `CN(C)C(CNC(=O)c1ccc(OCc2cn3ccccc3n2)cc1)c1ccco1` (configuration not stated), the fluorescence intensity is reported as 4090 (inactive).
With `C[C@H](NC(=O)C1CCN(S(=O)(=O)c2ccccc2)CC1)C(=O)NCc1ccccc1` the fluorescence intensity was 5500 (inactive).
In the case of `COCCOCCn1cnc2ccccc21`, the fluorescence intensity is reported as 9770 (inactive).
For `COc1ccc(S(=O)(=O)N2CCC(C(=O)NCc3ccco3)CC2)cc1C`, the fluorescence intensity was 3590 (inactive).
With `Brc1ccc(-c2nnc(-c3ccccc3)o2)o1` the fluorescence intensity was 24200 (active).
In the case of `CC(=NC1CCN(Cc2ccccc2)CC1)c1c(O)n(C)c(=O)n(C)c1=O`, the fluorescence intensity is reported as 22500 (active).
For `CC(=O)NC(c1ccccc1)c1nc(-c2ccccc2C)cs1` (configuration not stated), the fluorescence intensity was 3560 (inactive).
For `O=C(CSc1nnc(-c2cccnc2)n1CCc1ccccc1)NCc1ccccc1`, the fluorescence intensity was 2870 (inactive).
With `O=C(CCC(=O)NNc1nc2ccccc2c2nc(-c3ccccc3)nn12)NCCCN1CCCC1=O` the fluorescence intensity was 2420 (inactive).
For `CC/C(C)=N/Nc1nc2sc3c(c2c(=O)[nH]1)CC(C)(C)OC3`, the fluorescence intensity was 3170 (inactive).
In the case of `COc1ccc(CCNC(=O)CN2C(=O)CCSc3ccccc32)c(OC)c1`, the fluorescence intensity is reported as 4070 (inactive).
In the case of `CC(C)CNC(=S)NC(=O)c1ccc(Cl)cc1`, the fluorescence intensity is reported as 2350 (inactive).
With `CCOC(=O)c1[nH]c(C)c(C(=O)OCC(=O)N2c3ccccc3CC2C)c1C` (configuration not stated) the fluorescence intensity was 19700 (active).
For `CNC[C@H]1OCc2cnnn2CCCC(=O)N([C@H](C)CO)C[C@@H]1C`, the fluorescence intensity was 4160 (inactive).
With `COc1ccc(N2CCN(C(=O)CCc3nc(-c4ccc(C)cc4)no3)CC2)cc1` the fluorescence intensity was 3440 (inactive).
With `C[C@H](NC(=O)CC[C@H]1O[C@@H](n2ccc(=O)[nH]c2=O)[C@H](O)[C@@H]1O)c1cccc2ccccc12` the fluorescence intensity was 5050 (inactive).
In the case of `CCn1c(=O)cc(SCC(=O)NCCC2=CCCCC2)c2ccccc21`, the fluorescence intensity is reported as 2540 (inactive).
In the case of `Cc1cccc(N2CCN(c3ccc(C(N)=O)cc3[N+](=O)[O-])CC2)c1C`, the fluorescence intensity is reported as 4080 (inactive).
In the case of `CCOC(=O)[C@H]1[C@H]2COc3ccc(Cl)cc3[C@@H]2N2C(=O)c3cc(C)ccc3NC(=O)[C@@]12C`, the fluorescence intensity is reported as 3320 (inactive).
For `COc1ccccc1-c1cc(C(=O)N2CCCCC2)no1`, the fluorescence intensity was 4320 (inactive).
In the case of `COc1ccc(OC)c(C(=O)c2coc3ccc(O)c(CN4CCOCC4)c23)c1`, the fluorescence intensity is reported as 22400 (active).
In the case of `COC(=O)c1ccc2nc(-c3cccc(Br)c3)c(Cc3ccc(OC)cc3C)n2c1`, the fluorescence intensity is reported as 5220 (inactive).
For `COc1ccccc1NC(=O)CSc1nc2sc3c(c2c(=O)n1-c1ccccc1)CCN(C)C3`, the fluorescence intensity was 7290 (inactive).
With `C=C(C)CNC(=S)/N=c1\scc(C)n1CC` the fluorescence intensity was 8000 (inactive).
In the case of `CCC(C)(C)c1ccc(OCC(=O)N(C)C)c(C(C)(C)CC)c1`, the fluorescence intensity is reported as 4730 (inactive).
For `COc1ccc(C(O)c2nc(-c3ccc4c(c3)OCO4)cs2)cc1` (configuration not stated), the fluorescence intensity was 2970 (inactive).
For `Cc1ccc(-c2cnc(C(O)c3cccc(C)c3C)[nH]2)cc1` (configuration not stated), the fluorescence intensity was 3860 (inactive).
With `O=C(NCc1ccccn1)[C@@H]1CCCN1C(=O)[C@@H]1CCCN1C(=O)c1ccccc1` the fluorescence intensity was 5750 (inactive).
For `CCC(C)C(CO)NC(=O)/C=C/[C@H]1O[C@@H](n2cnc3c(NC(=O)c4ccccc4)ncnc32)[C@H](O)[C@@H]1O` (some centres not stated), the fluorescence intensity was 4240 (inactive).
In the case of `O=S(=O)(NCc1cccnc1)c1ccc(Br)s1`, the fluorescence intensity is reported as 23300 (active).
